Assay results as given in PubChem BioAssay AID2546 (National Center for Advancing Translational Sciences (NCATS), 2010).
Hit rate of the full screen: of about 310,000 compounds, about 11,000 (3.5%) were called active. Roughly 8% stayed inconclusive and do not appear here. This is one part of a sample in which actives are shown more often than they occur. Unmarked numbers belong to inactive results. Calls follow the shape of the dose curve; as a rule, active = well fitted inhibition curve with a large enough effect; inconclusive = small, poorly fitted or top-dose-only effect, or effect the other way; inactive = flat fitted curve, though single readings scatter.

Assay: VP16 counterscreen qHTS for inhibitors of ROR gamma transcriptional activity;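 also: Gal4-VP16 expression switched on by copper sulfate through the metallothionein promoter; nearly all actives have a fitted effect of over 50% in size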
Details: Drosophila S2 Gal4-VP16 UAS-luciferase, luminescence, 20 h; series mostly up to 53.6 µM; activity, negative = inhibition: at the top concentration
% is scaled to controls: 0 for no effect and ±100 for the full control effect; potency is read from the fitted curve at half-maximal effect.

SMILES | Potency | activity, negative = inhibition
COc1ccc(-c2cn(-c3ccc(OC)cc3)c(=S)[nH]2)cc1 | 1.41 µM (active) | 
O=C(CCCl)Nc1ccc(S(=O)(=O)NCc2ccco2)cc1 |  | -11.5%
COc1ccc(C2NC(=O)c3ccccc3N2)cc1 (centres undefined) |  | 3.54%
O=C(COc1ccccc1)NCCc1nc2ccccc2[nH]1 |  | -0.523%
CC(=O)Nc1nc2ccccc2n1Cc1ccc(C)cc1 | 2.51 µM (active) | 
O=C(NC(=S)N1CCCCC1c1cccnc1)c1ccccc1 (centres undefined) | 4.47 µM (active) | 
COc1ccc(CNC(=O)c2ccc(Br)s2)cc1OC |  | -1.61%
Fc1ccc(-c2ccc(NCCN3CCOCC3)nn2)cc1 |  | -0.209%
CC1=NN(Cc2ccccc2)C(=O)/C1=C/c1ccc(N(C)C)cc1 |  | 4.44%
CCN(CC)S(=O)(=O)c1ccc(N2CCN(C)CC2)c(NC(=O)Nc2ccccc2F)c1 |  | -4.65%
COc1ccc(CNC(=O)C(=O)NCC2OCCN2C(=O)c2ccc(OC)cc2)cc1 (centres undefined) |  | -5.04%
COc1ccc(NC(=O)CS(=O)(=O)c2ccccc2)cc1 |  | 6.5%
CN(C)/N=C/c1cc(Cl)cc([N+](=O)[O-])c1O |  | -13.3%
CC(C)C[C@@H](NC(=O)[C@H]1CCCN1C(=O)Cc1ccccc1)C(N)=O |  | -3.88%
O=C(CNC(=O)c1ccc(Br)o1)NCC1CCCO1 (centres undefined) |  | 1.42%
O=c1[nH]c(N2CCN(Cc3ccc4c(c3)OCO4)CC2)nc2c1CCCC2 |  | -11.9%
NC(=S)N/N=C/c1ccc([N+](=O)[O-])cc1 |  | -6.63%
Cc1c(C)c2ccc(OCC(=O)N3CCC(C(=O)O)CC3)c(C)c2oc1=O |  | -14.8%
Oc1ccc2ccccc2c1N=Nc1nccs1 | 3.55 µM (active) | 
CCOc1cc(NC(=O)c2ccccc2C(=O)O)c(OCC)cc1NC(=O)c1ccccc1F |  | -4.4%
Cc1cc(NC(=O)CCC(=O)N(Cc2ccccc2)C(C(=O)NC2CCCC2)c2ccc(C)o2)no1 (centres undefined) |  | -2.38%
COc1ccc(CCNC(=O)CN2C(=O)CCSc3ccccc32)c(OC)c1 |  | 3.66%
CCN(Cc1ccncc1)C(=O)CCc1ccccc1 |  | 2.93%
Cc1cc(C(=O)N/N=C/c2cc([N+](=O)[O-])cc(C)c2O)n[nH]1 | 14.1 µM (active) | 
CCOc1cc(/C=C/c2nc3ccccc3c(=O)[nH]2)cc(Br)c1OC |  | -2.15%
O=C(CCNS(=O)(=O)c1cccs1)N1CCN(c2ccc(F)cc2)CC1 |  | -10.3%
CC(=O)Nc1ccc(NC(=O)[C@@H](NC(=O)c2cccc(C)c2)C(C)C)cc1 |  | -0.828%

SMILES | Potency | activity, negative = inhibition
COC(=O)c1ccc(CSc2ccc3nnc(-c4ccccc4)n3n2)o1 | 20 µM (active) | 
C#CCOc1ccc(/C=C2/C(=O)ON=C2C)cc1OCC |  | -17.6%
S=C(NNC(=S)NC1CC2CCC1C2)NC1CC2C=CC1C2 (centres undefined) |  | -2.56%
Cc1ccc(C(C)C)cc1OCC(=O)Nc1ccccc1N1CCCC1 |  | -3.18%
COc1ccc(Cn2c(=S)[nH]c3cc(C(=O)NCCCN4CCOCC4)ccc3c2=O)cc1 |  | 2.27%
c1ccc(-c2cn3c(n2)CCc2ccc4cccnc4c2-3)cc1 | 7.94 µM (active) | 
CC1CC(C)CN(c2ccc(S(=O)(=O)N3CCOCC3)cc2)C1 (centres undefined) |  | -4.83%
O=C(O)CCn1c(O)c(C=C2N=c3ccccc3=N2)sc1=S | 3.55 µM (active) | 
COc1ccccc1N1CCN(C(=O)CCS(=O)(=O)c2ccc3c(c2)NC(=O)C(C)S3)CC1 (centres undefined) |  | -26.4%
CC1CCN(C(=O)c2ccccc2NC(=O)Cc2ccccc2)CC1 |  | 24.1%
C=CCNC(=S)NNC(=O)c1ccc(Br)o1 |  | -22.5%
COc1ccc(NS(=O)(=O)c2ccc(Oc3c(C#N)cccc3C#N)cc2)cc1 | 3.98 µM (active) | 
CCNC(=S)N1CCN(C(=O)c2ccco2)CC1 |  | -4.45%
O=C(CC(=O)N/N=C\c1ccc(F)cc1)NCCc1ccccc1 |  | -1.58%
COc1ccccc1N(CC(=O)N/N=C(\C)c1ccccc1O)S(=O)(=O)c1ccc(C)cc1 | 0.708 µM (active) | 
CC(=O)c1c(C)oc2ccc(NS(=O)(=O)c3ccc(C(=O)O)cc3)cc12 |  | 4.83%
CN1C(=O)/C(=C/c2ccc(C(=O)NC3CCCC3)cc2)Oc2ccccc21 |  | 4.63%
Cc1cnc(C(=O)Oc2cccc(Cl)c2Cl)cn1 |  | -15.1%
COC(=O)c1cc(S(=O)(=O)Nc2ccc(C)c(F)c2)c[nH]1 |  | 6.68%
O=C(NCCCN1CCOCC1)c1ccc2c(c1)N(Cc1cccc(F)c1)C(=O)c1ccccc1S2 |  | -0.386%
CC1(C)Cc2c(cnn2-c2cccc(F)c2)C(NC(=O)c2cc[n+]([O-])cc2)C1 (centres undefined) |  | -7.81%
COc1cccc(-c2coc3cc4oc(=O)c(CC(=O)O)c(C)c4cc23)c1 |  | -10.5%
COC(=O)c1cccnc1NC(=S)NC(C)C | 4.47 µM (active) | 
O=C1CCN(CCc2ccccc2)CCN1CCOc1ccccc1 |  | 7.5%
COc1ccc(CN2CCNC(=O)C2CC(=O)NCc2cn[nH]c2-c2ccccc2)c(F)c1 (centres undefined) |  | -5.29%
Cc1ccc(OC(=O)c2cc3ccccc3o2)cc1 |  | -4.47%
O=C(O)CCC(=O)Nc1ccc(OCC2CCCO2)cc1 (centres undefined) |  | 2.4%
